These results are taken from PubChem BioAssay (Tox21).

Molecules are shown by their SMILES. Where “and” joins values, the source holds several entries; their conditions need not be identical. Equal entries are not always repeated. Records with an inconclusive call do not appear. Entries that show only a call come without a potency. Calls of active or inactive are those of the source. The call rests on the fitted dose curve; in most records, active means well fitted curve in the direction sought with a large enough effect in the repeat runs; inconclusive means weak or mixed curves; inactive means no such curve, though single readings can be large; an effect the other way counts as inactive or inconclusive.

Chain of Aryl hydrocarbon receptor (Homo sapiens) (P35869 whole entry, looked up): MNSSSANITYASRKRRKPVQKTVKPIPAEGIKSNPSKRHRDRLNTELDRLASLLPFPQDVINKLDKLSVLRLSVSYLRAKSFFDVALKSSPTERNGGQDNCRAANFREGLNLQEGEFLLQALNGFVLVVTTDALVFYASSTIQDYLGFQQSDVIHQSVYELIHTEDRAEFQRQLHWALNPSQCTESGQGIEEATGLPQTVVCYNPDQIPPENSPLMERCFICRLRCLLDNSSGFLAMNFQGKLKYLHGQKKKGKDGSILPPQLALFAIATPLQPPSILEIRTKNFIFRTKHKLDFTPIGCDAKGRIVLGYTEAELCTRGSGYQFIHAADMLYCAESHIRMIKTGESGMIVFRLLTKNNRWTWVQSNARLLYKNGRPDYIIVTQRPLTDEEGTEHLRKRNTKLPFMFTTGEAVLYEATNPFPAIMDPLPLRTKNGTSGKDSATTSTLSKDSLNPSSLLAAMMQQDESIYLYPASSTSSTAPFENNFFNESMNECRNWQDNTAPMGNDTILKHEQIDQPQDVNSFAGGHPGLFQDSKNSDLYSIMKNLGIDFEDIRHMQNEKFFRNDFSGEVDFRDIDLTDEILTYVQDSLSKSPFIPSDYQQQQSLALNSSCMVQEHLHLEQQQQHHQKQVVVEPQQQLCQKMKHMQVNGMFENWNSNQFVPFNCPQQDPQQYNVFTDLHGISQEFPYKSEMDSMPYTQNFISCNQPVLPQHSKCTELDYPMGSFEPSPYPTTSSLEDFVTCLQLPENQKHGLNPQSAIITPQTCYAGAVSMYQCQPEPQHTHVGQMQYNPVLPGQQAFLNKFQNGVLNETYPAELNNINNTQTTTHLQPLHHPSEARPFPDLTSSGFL

Tested on in the first assay: not listed separately
Put plainly: qHTS assay to identify aromatase inhibitors - cell viability counter screen (AID 743084).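 Further: cells stimulated with testosterone during compound exposure; nearly all actives have a fitted effect of over 55% in size.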 To be noted: MCF-7 aro ERE viability, CellTiter-Fluor, 24 h; series mostly up to 70.3 µM.
Take `CC(C)OC(=O)Nc1ccccc1`: the outcome was inactive.
On the same count and under the same terms, with `COC(=O)c1ccccc1N` the entry was “inactive”.
Take `OC(O)C(Cl)(Cl)Cl`: the compound was called inactive.
On to `CC1C=[C-]C=C1.[C-]#[O+].[C-]#[O+].[C-]#[O+].[Mn]`, for which the call was inactive.
Still for that read-out and setting: with `Clc1ccc(Cl)cc1` the entry was “inactive”; with `CC(=O)C=C(C)C`, “inactive”; with `Cc1ccc(N)cc1N`, “inactive”.
Same read-out and setting: the result for `O=S(=O)(c1ccc(Cl)cc1)c1cc(Cl)c(Cl)cc1Cl` reads “inactive”; that for `CCCCCCCCCl`, “inactive”.
As for `CCCN(CCC)c1c([N+](=O)[O-])cc(C(F)(F)F)cc1[N+](=O)[O-]`, the call was inactive.
Still for that read-out and setting: with `CN(C)N=O` the entry was “inactive”.
Still for that read-out and setting: with `C#CCN(C)[C@H](C)Cc1ccccc1` the entry was “inactive”.
Still for that read-out and setting: the result for `CCC(C)(CC)c1cc(NC(=O)c2c(OC)cccc2OC)on1` reads “inactive”.
With `O=C(NC(=O)c1c(F)cccc1F)Nc1cc(Cl)c(OC(F)(F)C(F)C(F)(F)F)cc1Cl` (stereo unspecified), the result was inactive.
Regarding `NCC(O)c1ccc(O)cc1` (stereo unspecified), the outcome was inactive.
Regarding `Clc1ccccc1Cl`, the result was inactive.
As to `CC(C)C1(C)N=C(c2nc3ccccc3cc2C(=O)O)NC1=O` (stereo unspecified), the call was inactive.
With `Oc1ccccc1Cl`, the result was inactive.
In the case of `ClCc1cccnc1`, the outcome was inactive.
Regarding `O=NN1CCCC1`, the result was inactive.
With `CCNc1nc(NC(C)C)nc(SC)n1`, the compound was classed as inactive.
Regarding `CCCCCOC(=O)c1ccccc1C(=O)OCCCCC`, the result was inactive.
Consider `O=c1n(Cl)c(=O)n(Cl)c(=O)n1Cl`, for which the result was inactive.
Take `COc1ccc2c3c1O[C@H]1[C@@H](O)C=C[C@H]4[C@@H](C2)N(C)CC[C@@]341`: the compound was called inactive.
`Cc1cc(-c2cc(C)c(N)c(C)c2)cc(C)c1N`: the call was inactive.
On to `CC(C)=C[C@@H]1[C@@H](C(=O)OCc2coc(Cc3ccccc3)c2)C1(C)C`, for which the call was inactive.
Take `O=[N+]([O-])c1ccc([As](=O)(O)O)cc1`: the outcome was inactive.
Same read-out and setting: the result for `CC(C)OC(=O)Nc1cccc(Cl)c1` reads “inactive”; that for `CN(N=O)c1ccccc1`, “inactive”.
The same measure, in the same setting: with `CC(Oc1ccc(Cl)cc1Cl)C(=O)O` (stereo unspecified) the entry was “inactive”; with `CN(C)[C@@H]1C(=O)C(C(N)=O)=C(O)[C@@]2(O)C(=O)C3=C(O)c4c(O)cccc4[C@@](C)(O)[C@H]3C[C@@H]12`, “inactive”.
Same read-out and setting: the result for `COC(=O)NS(=O)(=O)c1ccc(N)cc1` reads “inactive”; that for `Nc1ccc(Br)cc1`, “inactive”.
With `CN(C)CCO`, the call was inactive.
On the same count and under the same terms, with `ClCCBr` the entry was “inactive”.
Regarding `CCC[N+](=O)[O-]`, the compound was called inactive.
On the same count and under the same terms, with `COP(N)(=O)SC` (stereo unspecified) the entry was “inactive”.

A further assay addresses Aryl hydrocarbon receptor (Homo sapiens) (UniProt P35869). The experiment in a line: qHTS assay to identify small molecule that activate the aryl hydrocarbon receptor (AhR) signaling pathway (AID 743085). Further: nearly all actives have a fitted effect of over 15% in size. Further: potency means the concentration at half of the fitted maximal effect. To be noted: HepG2 AhR-luc (HG2L7.5c1), luciferase, 24 h; series mostly up to 70.3 µM. The method in brief: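 Measured in HG2L7.5c1 cells: CellTiter-Fluor signal (30 min incubation, 37C) for viability, then luciferase luminescence (30 min, room temperature). Compound contact time was 24 h at 37C, following a 5 h pre-incubation.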
For the compound `CC(C)OC(=O)Nc1ccccc1`, the Potency entry was “inactive”.
For the compound `COC(=O)c1ccccc1N`, the Potency result was “inactive”.
With `OC(O)C(Cl)(Cl)Cl`, the Potency entry is “inactive”.
For `CC1C=[C-]C=C1.[C-]#[O+].[C-]#[O+].[C-]#[O+].[Mn]`, the Potency result is “inactive”.
For the compound `Clc1ccc(Cl)cc1`, the Potency result was “inactive”.
The same measure, in the same setting: with `CC(=O)C=C(C)C` the entry was “inactive”; with `Cc1ccc(N)cc1N`, 21.1 µM (active) and 27.3 µM (active); with `O=S(=O)(c1ccc(Cl)cc1)c1cc(Cl)c(Cl)cc1Cl`, “inactive”.
On the same count and under the same terms, the result for `CCCCCCCCCl` reads “inactive”; that for `CCCN(CCC)c1c([N+](=O)[O-])cc(C(F)(F)F)cc1[N+](=O)[O-]`, “inactive”; that for `CN(C)N=O`, “inactive”.
`C#CCN(C)[C@H](C)Cc1ccccc1`: the Potency entry is “inactive”.
For `CCC(C)(CC)c1cc(NC(=O)c2c(OC)cccc2OC)on1`, the Potency was 61.3 µM (active).
For `O=C(NC(=O)c1c(F)cccc1F)Nc1cc(Cl)c(OC(F)(F)C(F)C(F)(F)F)cc1Cl` (stereo unspecified), the Potency result was “inactive”.
As to `NCC(O)c1ccc(O)cc1` (stereo unspecified), the Potency result is “inactive”.
On to `Clc1ccccc1Cl`, for which the Potency entry is “inactive”.
Regarding `CC(C)C1(C)N=C(c2nc3ccccc3cc2C(=O)O)NC1=O` (stereo unspecified), the Potency result was “inactive”.
The same measure, in the same setting: with `Oc1ccccc1Cl` the entry was “inactive”.
On the same count and under the same terms, the result for `ClCc1cccnc1` reads “inactive”; that for `O=NN1CCCC1`, “inactive”.
On the same count and under the same terms, with `CCNc1nc(NC(C)C)nc(SC)n1` the entry was “inactive”.
As to `CCCCCOC(=O)c1ccccc1C(=O)OCCCCC`, the Potency entry was “inactive”.
The same measure, in the same setting: the result for `O=c1n(Cl)c(=O)n(Cl)c(=O)n1Cl` reads “inactive”.
For the compound `COc1ccc2c3c1O[C@H]1[C@@H](O)C=C[C@H]4[C@@H](C2)N(C)CC[C@@]341`, the Potency entry was “inactive”.
With `Cc1cc(-c2cc(C)c(N)c(C)c2)cc(C)c1N`, the Potency is 1.54 µM (active) and 756 nM (active).
The same measure, in the same setting: the result for `CC(C)=C[C@@H]1[C@@H](C(=O)OCc2coc(Cc3ccccc3)c2)C1(C)C` reads “inactive”; that for `O=[N+]([O-])c1ccc([As](=O)(O)O)cc1`, “inactive”; that for `CC(C)OC(=O)Nc1cccc(Cl)c1`, “inactive”.
On the same count and under the same terms, with `CN(N=O)c1ccccc1` the entry was “inactive”.
Take `CC(Oc1ccc(Cl)cc1Cl)C(=O)O` (stereo unspecified): the Potency entry was “inactive”.
For the compound `CN(C)[C@@H]1C(=O)C(C(N)=O)=C(O)[C@@]2(O)C(=O)C3=C(O)c4c(O)cccc4[C@@](C)(O)[C@H]3C[C@@H]12`, the Potency result was “inactive”.
As for `COC(=O)NS(=O)(=O)c1ccc(N)cc1`, the Potency result was “inactive”.
Consider `Nc1ccc(Br)cc1`, for which the Potency is 61 µM (active) and 21.7 µM (active).
On to `CN(C)CCO`, for which the Potency entry is “inactive”.
`ClCCBr`: the Potency result was “inactive”.
Still for that read-out and setting: with `CCC[N+](=O)[O-]` the entry was “inactive”; with `COP(N)(=O)SC` (stereo unspecified), “inactive”.

Tested on in another assay: not listed separately
The experiment in a line: qHTS assay to identify small molecule that activate the aryl hydrocarbon receptor (AhR) signaling pathway - cell viability counter screen (AID 743086). Further: nearly all actives have a fitted effect of over 45% in size. The note with it: HepG2-AhR-luc viability, CellTiter-Fluor, 24 h; series mostly up to 70.3 µM. The method in brief: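 Cytotoxicity counter screen: CellTiter-Fluor signal (30 min, 37 C) in 4000 HepG2 cells/well carrying the DRE-luciferase reporter, following 24 h compound exposure at 37 C.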
For orientation: qHTS replaces the single test concentration by a dilution series.
Regarding `CC(C)OC(=O)Nc1ccccc1`, the compound was called inactive.
The same measure, in the same setting: the result for `COC(=O)c1ccccc1N` reads “inactive”; that for `OC(O)C(Cl)(Cl)Cl`, “inactive”; that for `CC1C=[C-]C=C1.[C-]#[O+].[C-]#[O+].[C-]#[O+].[Mn]`, “inactive”.
For `Clc1ccc(Cl)cc1`, the result was inactive.
The same measure, in the same setting: the result for `CC(=O)C=C(C)C` reads “inactive”.
On to `Cc1ccc(N)cc1N`, for which the call was inactive.
For `O=S(=O)(c1ccc(Cl)cc1)c1cc(Cl)c(Cl)cc1Cl`, the call was inactive.
As for `CCCCCCCCCl`, the result was inactive.
With `CCCN(CCC)c1c([N+](=O)[O-])cc(C(F)(F)F)cc1[N+](=O)[O-]`, the compound was classed as inactive.
The same measure, in the same setting: with `CN(C)N=O` the entry was “inactive”; with `C#CCN(C)[C@H](C)Cc1ccccc1`, “inactive”.
Take `CCC(C)(CC)c1cc(NC(=O)c2c(OC)cccc2OC)on1`: the call was inactive.
As to `O=C(NC(=O)c1c(F)cccc1F)Nc1cc(Cl)c(OC(F)(F)C(F)C(F)(F)F)cc1Cl` (stereo unspecified), the outcome was inactive.
Same read-out and setting: with `NCC(O)c1ccc(O)cc1` (stereo unspecified) the entry was “inactive”; with `Clc1ccccc1Cl`, “inactive”.
Still for that read-out and setting: the result for `CC(C)C1(C)N=C(c2nc3ccccc3cc2C(=O)O)NC1=O` (stereo unspecified) reads “inactive”; that for `Oc1ccccc1Cl`, “inactive”; that for `ClCc1cccnc1`, “inactive”.
For the compound `O=NN1CCCC1`, the outcome was inactive.
`CCNc1nc(NC(C)C)nc(SC)n1`: the call was inactive.
Consider `CCCCCOC(=O)c1ccccc1C(=O)OCCCCC`, for which the result was inactive.
Same read-out and setting: with `O=c1n(Cl)c(=O)n(Cl)c(=O)n1Cl` the entry was “inactive”.
Regarding `COc1ccc2c3c1O[C@H]1[C@@H](O)C=C[C@H]4[C@@H](C2)N(C)CC[C@@]341`, the compound was classed as inactive.
On the same count and under the same terms, with `Cc1cc(-c2cc(C)c(N)c(C)c2)cc(C)c1N` the entry was “inactive”; with `CC(C)=C[C@@H]1[C@@H](C(=O)OCc2coc(Cc3ccccc3)c2)C1(C)C`, “inactive”; with `O=[N+]([O-])c1ccc([As](=O)(O)O)cc1`, “inactive”.
Same read-out and setting: with `CC(C)OC(=O)Nc1cccc(Cl)c1` the entry was “inactive”; with `CN(N=O)c1ccccc1`, “inactive”.
Same read-out and setting: the result for `CC(Oc1ccc(Cl)cc1Cl)C(=O)O` (stereo unspecified) reads “inactive”.
For `CN(C)[C@@H]1C(=O)C(C(N)=O)=C(O)[C@@]2(O)C(=O)C3=C(O)c4c(O)cccc4[C@@](C)(O)[C@H]3C[C@@H]12`, the compound was classed as inactive.
As to `COC(=O)NS(=O)(=O)c1ccc(N)cc1`, the result was inactive.
Take `Nc1ccc(Br)cc1`: the outcome was inactive.
The same measure, in the same setting: with `CN(C)CCO` the entry was “inactive”; with `ClCCBr`, “inactive”; with `CCC[N+](=O)[O-]`, “inactive”.
Same read-out and setting: with `COP(N)(=O)SC` (stereo unspecified) the entry was “inactive”.
